This is one part of the list. Activity calls are given as the source filed them. No rule for the calls is given here.
biological target: Lethal factor (Bacillus anthracis) (UniProt P15917); experiment: Bacillus anthracis LF protease inhibitors, confirmation, biochemical, multiplex microsphere, cherry pick 1 (AID 602142); conditions: multiplex microsphere protease cleavage assay, at 10 µM, stronger effect = higher value
Sequence (P15917 whole entry, looked up): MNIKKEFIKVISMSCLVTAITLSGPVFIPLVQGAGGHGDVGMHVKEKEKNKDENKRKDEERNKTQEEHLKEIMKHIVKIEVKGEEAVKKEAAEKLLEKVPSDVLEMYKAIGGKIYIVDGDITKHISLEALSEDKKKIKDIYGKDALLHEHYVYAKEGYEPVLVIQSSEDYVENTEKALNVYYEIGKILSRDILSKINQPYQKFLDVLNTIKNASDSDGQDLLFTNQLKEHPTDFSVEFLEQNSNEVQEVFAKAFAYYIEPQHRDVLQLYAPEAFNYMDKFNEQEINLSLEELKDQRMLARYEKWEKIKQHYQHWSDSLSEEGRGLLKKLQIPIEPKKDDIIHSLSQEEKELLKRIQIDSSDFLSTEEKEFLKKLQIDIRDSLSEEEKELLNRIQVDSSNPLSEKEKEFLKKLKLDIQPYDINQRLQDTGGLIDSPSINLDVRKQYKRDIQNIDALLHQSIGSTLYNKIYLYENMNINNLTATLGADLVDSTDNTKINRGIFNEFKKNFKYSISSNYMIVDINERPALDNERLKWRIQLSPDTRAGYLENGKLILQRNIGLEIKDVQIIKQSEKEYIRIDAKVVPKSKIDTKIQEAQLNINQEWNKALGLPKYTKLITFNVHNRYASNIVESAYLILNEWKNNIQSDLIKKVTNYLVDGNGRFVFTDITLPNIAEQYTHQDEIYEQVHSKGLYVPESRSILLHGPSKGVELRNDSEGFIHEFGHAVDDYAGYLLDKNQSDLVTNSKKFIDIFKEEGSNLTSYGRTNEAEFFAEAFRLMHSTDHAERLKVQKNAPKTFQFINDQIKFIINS

| Structure (SMILES) | inhibition |
| --- | --- |
| COc1ccc(N(CC(=O)NCCSCc2cccc(Cl)c2)S(C)(=O)=O)cc1 | -1.8% (inactive) |
| CC1CCc2c(sc3nc4n(c(=O)c23)CCS4)C1 (stereo unspecified) | 3.6% (inactive) |
| Nc1ccccc1Sc1cc(Cl)nnc1Cl | -3.5% (inactive) |
| COc1cc(C(=O)NCc2ccc3c(c2)cc(C)n3C)cc(OC)c1OC | -4% (inactive) |
| Cc1ccccc1NC(=O)c1cc(S(=O)(=O)Nc2cccc(C(=O)O)c2)ccc1Cl | -0.5% (inactive) |
| CC(C)Cc1nnc(NC(=O)CCC(=O)Nc2ccc3cn[nH]c3c2)s1 | -2.6% (inactive) |
| CCN1CCN(C(C(=O)NC2CCCC2)c2cc3c(cc2[N+](=O)[O-])OCO3)CC1 (stereo unspecified) | 1.5% (inactive) |
| CC(=O)Nc1ccc(Oc2ccc3c(c2)C(=O)NC3=O)cc1 | 0.6% (inactive) |
| O=S(=O)(NC1CCCCC1N1CCC(O)CC1)c1ccc(Cl)cc1 (stereo unspecified) | -1.6% (inactive) |
| CN1CCN(c2ccc(NC(=O)c3ccccc3)cc2)CC1 | 4.8% (inactive) |
| O=C(O)c1cc(S(=O)(=O)NC2CCCc3ccccc32)ccc1O (stereo unspecified) | 1.4% (inactive) |
| CN(C(=O)c1ccccn1)c1nnc(-c2ccccn2)s1 | -4.3% (inactive) |
| CCOCC(=O)NCc1ccc2c(c1)cc(C)n2C | -1% (inactive) |
| Cc1ccc(C(=O)COc2cccc(NC(=O)c3ccco3)c2)cc1 | -1.8% (inactive) |
| O=C(CN1CCCCCC1)Nc1c(Cl)cc(Cl)cc1Cl | 2.3% (inactive) |
| CCOc1nnc(C)c2c(C)n(-c3cccc(Cl)c3)nc12 | 3.5% (inactive) |
| Cc1c(NC(=O)c2cccnc2)c(=O)n(-c2ccccc2)n1C | 4.2% (inactive) |
| CC1CCN(C(=O)c2ccc(S(=O)(=O)Cc3cc(F)ccc3F)c([N+](=O)[O-])c2)CC1 | 1.6% (inactive) |
| Cc1cc(S(=O)(=O)NC2CCCC2)ccc1-n1cnnn1 | -3.6% (inactive) |
| COc1ccccc1C1CCN(C(=S)Nc2ccc(Br)cc2)CC1 | 1.5% (inactive) |
| CCOCCn1c(-c2ccccc2)nc2ccccc21 | -0.9% (inactive) |
